Reference: PubChem BioAssay AID504706 (National Center for Advancing Translational Sciences (NCATS), 2011)
Among all 320,000 compounds or so, about 200 (0.062%) were called active. A call without a number means that no potency is given here. Inconclusive results (about 6%) are left out. The sample holds actives, similar compounds and a random draw of the others, so the mix is not that of the screen. Calls come from the whole dose curve; as a rule, active = well fitted activation curve with a large enough effect; inconclusive = small, poorly fitted or top-dose-only effect; inactive = no such curve, though single readings can be large or run the other way.

assay: qHTS assay for re-activators of p53 using a Luc reporter; conditions: H1299 p53-A138V BP100-luciferase reporter, luminescence, 24 h; series mostly up to 92.2 µM; note: nearly all actives have a fitted effect of over 45% in size
Description: The p53 tumor suppressor plays a key role in suppression of tumorigenesis and in human carcinogenesis. It is frequently found inactivated in human cancers, mainly by point mutation. These point mutations are found in a wide variety of human cancers and a majority of them affect the DNA binding domain of the protein. The point mutations either alter native p53 conformation or abolish DNA contact. Additionally, cancer cells with p53 mutations are more resistant to chemo-radiation therapies. In order to find activators to reactivate this important protein, a cell-based screen for p53-dependent luciferase-reporter expression was developed. A p53-null H1299 lung cancer cell line was stably co-transfected with a temperature sensitive p53 mutant, p53-A138V, and a p53-responsive BP100-luciferase reporter. This cell model has previously been characterized in a gene chip profiling experiment for p53 activation. By lowering the culture temperature from 37 deg C (mutant p53 conformation) to 32 deg C (w.t. p53 conformation), a 30-60 fold increase in activation of luciferase activity is observed. At assay temperate, 37 deg C, basal reporter expression is very low and after the addition of detection reagent, a luminescent read-out is carried out. NIH Chemical Genomics Center [NCGC] NIH Molecular Libraries Probe Production Centers Network [MLPCN] MLPCN Grant: DA031088-01A1 Assay Provider (PI): Yi Sung, University of Michigan at Ann Arbor
5ul of 1000 cells per well are dispensed in all wells except column 4, into white solid-bottom TC-treated Kalypsys plates. The cells are kept in Opti-MEM and supplemented with 10% FBS and dispensed using a Multidrop (Thermo). Then using the Kalypsys pin-tool, 23nl of compounds are pinned. The compounds are starting concentration at 10mM, with 1:5 dilution, 4 points, and the control compound nocodazole is pinned in column 1 at 25mM, 1:3 dilution, in duplicate, 25mM nocodazole is pinned in column 2. Please note, all concentrations are working concentrations. 5ul of 1pM purified luciferase enzyme is dispensed using the Kalypsys dispenser in column 4. Plates are incubated for 24 hrs at 37 deg C, 5% CO2, and 95% humidity. Then 4ul of the detection reagent Amplite (ABD Bioquest) is added using the Kalypsys dispenser. Plates are incubated for 10 min at ambient room temperature and are then read on the ViewLux (Perkin Elmer) using a clear filter for a luminescent read-out.
Potency is the fitted concentration of half-maximal effect.

Question: With `CCN(CC)C(=O)[C@H]1C[C@H](CC(=O)NCC23CC4CC(CC(C4)C2)C3)C(=O)N2CCc3c([nH]c4cc(CCC(=O)N(C)C)ccc34)[C@]12C` as the compound, how does the Potency read?
Answer: inactive

Question: Which Potency does the source give for `COc1cc(C(=O)OCc2cc(=O)n3ccsc3n2)ccc1OC(C)C` here?
Answer: inactive

Question: For `COc1cc(OC)c(C(=O)NNC(=O)c2ccccc2-n2cccc2)cc1OC`, which Potency is on record?
Answer: inactive

Question: With `COC(=O)c1ccc(/C=C/c2c(-c3ccc(OC)cc3)sc3ccccc23)cc1` as the compound, how does the Potency read?
Answer: inactive

Question: For `CC(=O)c1ccc(NC(=O)CSc2nc3ccccc3c(=O)n2CCCN2CCOCC2)cc1`, which Potency is on record?
Answer: inactive

Question: For `COc1ccc2[nH]c3c(c2c1)CCN1C(=O)C(CC(=O)NCc2cccc(C(F)(F)F)c2)C[C@H](C(=O)N2CCOCC2)[C@@]31C` (stereo partly drawn), which Potency is on record?
Answer: inactive

Question: Which Potency does the source give for `CN(C(=O)c1cccc(NC(=O)Cc2ccc([N+](=O)[O-])cc2)c1)C1CCC1` here?
Answer: inactive

Question: Which Potency does the source give for `CC(=O)Nc1ccc(S(=O)(=O)Nc2ccc(N3CCCCC3)cc2)cc1` here?
Answer: inactive

Question: For `CC(C)(C)OC(=O)C[C@H]1C/C=C\C[C@@H](CC(=O)N[C@H](CO)Cc2ccccc2)C(=O)NC[C@@H](c2ccccc2)OC1=O`, which Potency is on record?
Answer: inactive

Question: Which Potency does the source give for `COc1cccc(CNC(C)C(=O)Nc2ccc(S(=O)(=O)N3CCCC3)cc2)c1` (stereo not drawn) here?
Answer: inactive

Question: With `CN1C(=O)[C@H]2[C@@H](/C=C/c3ccccc3)N3C(=O)CN(Cc4ccc(-c5ccccc5)cc4)C(=O)[C@@]3(C)[C@H]2C1=O` as the compound, how does the Potency read?
Answer: inactive

Question: Which Potency does the source give for `Cc1cccc(-c2noc(-c3ccc(F)cc3)n2)c1` here?
Answer: 31.6 µM (active)

Question: With `C=CCC[C@@H](Cc1ccc(F)cc1)C(=O)OC[C@@H](C)NC(=O)[C@H](CC=C)CC(=O)N(CCO)Cc1ccccc1` as the compound, how does the Potency read?
Answer: inactive

Question: Which Potency does the source give for `Cc1cc(C(C)(C)C)n2nc(C)c(-c3ccccc3)c2n1` here?
Answer: inactive

Question: Which Potency does the source give for `Nc1ncnc2c1ncn2[C@@H]1O[C@H](CNS(=O)(=O)c2ccc(-c3ccno3)s2)[C@@H](O)[C@H]1O` here?
Answer: inactive

Question: Which Potency does the source give for `CC(=NNC(=O)c1ccc2nc[nH]c2c1)c1ccc(Br)cc1` here?
Answer: inactive

Question: With `CC1O[C@H](OC2C(COC3OC(CO)C(O)[C@H](O)C3O)OC(OC3CC[C@]4(C)C(CC[C@@]5(C)[C@@H]4C=C[C@]46OC[C@@]7(CCC(C)(C)C[C@H]74)C(O)C[C@@]56C)C3(C)C)C(O)C2O)C(O)C(O)C1O` (stereo partly drawn) as the compound, how does the Potency read?
Answer: inactive

Question: For `CCOC(=O)C1CCCN(C(=O)CSc2nnc3nc(C)cc(C)n23)C1` (stereo not drawn), which Potency is on record?
Answer: inactive

Question: Which Potency does the source give for `Cc1ccc(C)c(S(=O)(=O)N2CCN(c3ncnc4sccc34)CC2)c1` here?
Answer: inactive

Question: With `CN=C(Nc1cccc(S(=O)(=O)N2CCOCC2)c1)c1ccccc1` as the compound, how does the Potency read?
Answer: inactive

Question: With `Cc1ccc(NC(=O)c2cc(-c3ccccc3O)n[nH]2)cc1C` as the compound, how does the Potency read?
Answer: inactive

Question: With `O=S(=O)(c1cccs1)N1CCN(CCOc2ccccc2)CC1` as the compound, how does the Potency read?
Answer: inactive

Question: Which Potency does the source give for `Cc1nn(-c2ccccc2)c(Cl)c1/C=C/C(=O)c1ccc(O)cc1` here?
Answer: 22.4 µM (active)

Question: With `Brc1ccc(-c2noc(-c3ccccc3)n2)o1` as the compound, how does the Potency read?
Answer: inactive

Question: With `CC(C)N(C(=O)[C@H]1C[C@H](CC(=O)NC(C)(C)C)C(=O)N2CCc3c([nH]c4ccc(Cl)cc34)[C@]12C)C(C)C` as the compound, how does the Potency read?
Answer: inactive

Question: Which Potency does the source give for `O=C(CC1SC(N2CCOCC2)=NC1=O)Nc1ccccc1F` (stereo not drawn) here?
Answer: inactive

Question: For `CCN(C(=O)CSc1nnnn1-c1ccc(OC)cc1)C1CCS(=O)(=O)C1` (stereo not drawn), which Potency is on record?
Answer: inactive

Question: With `COc1ccc(CCNC(=O)COC(=O)c2ncc(Cl)c(Cl)c2Cl)cc1OC` as the compound, how does the Potency read?
Answer: inactive

Question: With `O=C(/C=C/c1ccc2c(c1)OCCO2)c1ccc(O)cc1` as the compound, how does the Potency read?
Answer: 22.4 µM (active)

Question: With `COc1ccc(-c2nn(-c3ccccc3)cc2/C=N/Nc2ccccn2)cc1OC` as the compound, how does the Potency read?
Answer: inactive

Question: With `Cc1nc2cc(-c3ccc(F)cc3)nn2c(N2CCOCC2)c1C` as the compound, how does the Potency read?
Answer: inactive

Question: For `CCN(CC)c1ccc(C(=O)N/N=C(\C)c2cccc(OC)c2)cc1`, which Potency is on record?
Answer: inactive

Question: For `O=C1N[C@@H](c2ccccc2)COC(=O)[C@H](Cc2ccc(F)cc2)C/C=C\C[C@@H]1CC(=O)N(CCO)Cc1ccccc1`, which Potency is on record?
Answer: inactive

Question: Which Potency does the source give for `C/C(=N\Nc1ncc(Cl)cc1Cl)c1cccs1` here?
Answer: inactive

Question: With `CC(=O)Nc1ccc(/C=C/C(=O)c2ccccc2)cc1` as the compound, how does the Potency read?
Answer: 15.8 µM (active)

Question: For `C=CC1=C(C(=O)O)N2C(=O)[C@@H](NC(=O)/C(=N\OCC(=O)O)c3csc(N)n3)[C@H]2SC1`, which Potency is on record?
Answer: inactive

Question: Which Potency does the source give for `CC1Sc2ccc(C(=O)NCc3ccccc3Cl)cc2NC1=O` (stereo not drawn) here?
Answer: inactive

Question: For `Cc1cc(C(=O)N/N=C\C(Br)=C\c2ccccc2)c(C)o1`, which Potency is on record?
Answer: 31.6 µM (active)

Question: For `COc1ccc(C/C(C)=N/NC(=O)c2cc(C)oc2C)cc1`, which Potency is on record?
Answer: inactive

Question: With `O=C(CSc1nc2ccccc2c(=O)n1-c1ccccc1F)N1CCOCC1` as the compound, how does the Potency read?
Answer: inactive

Question: Which Potency does the source give for `C[C@@H]1CN([C@@H](C)CO)C(=O)c2cccc(NS(=O)(=O)c3ccc(F)cc3)c2O[C@H]1CN(C)C(=O)NC1CCCCC1` here?
Answer: inactive

Question: With `N#CCCN(C(=O)COC(=O)c1ccc2c(c1)OCCO2)c1ccccc1` as the compound, how does the Potency read?
Answer: inactive

Question: For `COc1cccc(-c2sc3ccc(OC)cc3c2-c2ccc(OCCN3CCCCC3)cc2)c1`, which Potency is on record?
Answer: inactive

Question: With `CC(=O)Nc1ccc(C(=O)/C=C/c2ccc[nH]2)cc1` as the compound, how does the Potency read?
Answer: inactive

Question: Which Potency does the source give for `COc1cc(C(=O)NC2CCN(C)CC2)ccc1Nc1ncc2c(n1)N(C1CCC(O)CC1)CCC(=O)N2C` (stereo not drawn) here?
Answer: inactive

Question: Which Potency does the source give for `C#CCOCCOCCOCCNc1nc(N2CCN(C(=O)[C@H](CCCN=C(N)N)n3cc(C(N)[C@@H](C)CC)nn3)CC2)nc(N2CCN(C(=O)[C@H](CO)n3cc([C@@H](N)C(C)C)nn3)CC2)n1` (stereo partly drawn) here?
Answer: inactive

Question: Which Potency does the source give for `O=C1NC(Cc2ccc(O)cc2)c2nc3ccc(Cl)cc3c(=O)n2-c2ccccc21` (stereo not drawn) here?
Answer: inactive

Question: For `O=C(N/N=C/c1ccc(Cl)c(Cl)c1)c1ccc2nc[nH]c2c1`, which Potency is on record?
Answer: inactive

Question: With `O=C(NCC#CCSc1nnc(-c2cccc3ccccc23)o1)c1cccs1` as the compound, how does the Potency read?
Answer: inactive

Question: For `CC(C)n1cnc2c(NCc3ccccc3)cc(N[C@@H](CO)Cc3ccccc3)cc21`, which Potency is on record?
Answer: inactive

Question: With `COc1cc(C)ccc1OCC(=O)OCC(=O)c1ccc[nH]1` as the compound, how does the Potency read?
Answer: inactive

Question: With `Cc1cccc(NC(=O)c2ccc(S(=O)(=O)N(C)c3ccccc3)cc2)n1` as the compound, how does the Potency read?
Answer: inactive

Question: With `COc1ccc(CNC(=O)C[C@H]2C[C@H](C(=O)N3CCOCC3)[C@@]3(C)c4[nH]c5cc(CCC(=O)N(C)C)ccc5c4CCN3C2=O)cc1OC` as the compound, how does the Potency read?
Answer: inactive
